Results filed as inconclusive are left out. The source made the active and inactive calls. How the source made its calls: active means hit-call score of the fitted dose curve at least 0.9, where 1 is the maximum; inconclusive means response in the unintended direction; inactive means score below 0.9.

Sequence of human Aurora Kinase A - serine/threonine-protein Kinase 6 (AurA), AURKA (gene 6790) (O14965 whole entry, looked up): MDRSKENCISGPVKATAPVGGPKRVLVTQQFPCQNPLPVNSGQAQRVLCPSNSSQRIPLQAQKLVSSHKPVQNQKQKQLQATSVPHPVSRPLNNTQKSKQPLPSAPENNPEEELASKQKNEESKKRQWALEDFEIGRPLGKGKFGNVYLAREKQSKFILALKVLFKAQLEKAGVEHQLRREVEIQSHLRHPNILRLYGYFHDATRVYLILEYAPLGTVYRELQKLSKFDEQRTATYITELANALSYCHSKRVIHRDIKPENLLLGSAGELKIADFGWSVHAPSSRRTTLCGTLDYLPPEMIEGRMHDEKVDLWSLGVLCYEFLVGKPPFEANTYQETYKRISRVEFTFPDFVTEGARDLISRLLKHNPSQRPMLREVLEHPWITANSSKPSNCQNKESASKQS
Sequence of human Elastase, ELANE (gene 1991) (P08246 whole entry, looked up): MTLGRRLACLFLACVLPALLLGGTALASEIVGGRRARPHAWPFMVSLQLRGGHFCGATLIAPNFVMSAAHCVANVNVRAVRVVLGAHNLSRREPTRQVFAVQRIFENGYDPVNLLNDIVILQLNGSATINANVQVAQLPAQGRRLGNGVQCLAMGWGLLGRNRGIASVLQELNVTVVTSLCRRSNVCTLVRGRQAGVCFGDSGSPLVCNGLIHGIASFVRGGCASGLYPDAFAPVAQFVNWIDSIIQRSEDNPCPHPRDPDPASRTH
Sequence of human Ephrin type-A Receptor 2 (EphA2), EPHA2 (gene 1969) (P29317 whole entry, looked up): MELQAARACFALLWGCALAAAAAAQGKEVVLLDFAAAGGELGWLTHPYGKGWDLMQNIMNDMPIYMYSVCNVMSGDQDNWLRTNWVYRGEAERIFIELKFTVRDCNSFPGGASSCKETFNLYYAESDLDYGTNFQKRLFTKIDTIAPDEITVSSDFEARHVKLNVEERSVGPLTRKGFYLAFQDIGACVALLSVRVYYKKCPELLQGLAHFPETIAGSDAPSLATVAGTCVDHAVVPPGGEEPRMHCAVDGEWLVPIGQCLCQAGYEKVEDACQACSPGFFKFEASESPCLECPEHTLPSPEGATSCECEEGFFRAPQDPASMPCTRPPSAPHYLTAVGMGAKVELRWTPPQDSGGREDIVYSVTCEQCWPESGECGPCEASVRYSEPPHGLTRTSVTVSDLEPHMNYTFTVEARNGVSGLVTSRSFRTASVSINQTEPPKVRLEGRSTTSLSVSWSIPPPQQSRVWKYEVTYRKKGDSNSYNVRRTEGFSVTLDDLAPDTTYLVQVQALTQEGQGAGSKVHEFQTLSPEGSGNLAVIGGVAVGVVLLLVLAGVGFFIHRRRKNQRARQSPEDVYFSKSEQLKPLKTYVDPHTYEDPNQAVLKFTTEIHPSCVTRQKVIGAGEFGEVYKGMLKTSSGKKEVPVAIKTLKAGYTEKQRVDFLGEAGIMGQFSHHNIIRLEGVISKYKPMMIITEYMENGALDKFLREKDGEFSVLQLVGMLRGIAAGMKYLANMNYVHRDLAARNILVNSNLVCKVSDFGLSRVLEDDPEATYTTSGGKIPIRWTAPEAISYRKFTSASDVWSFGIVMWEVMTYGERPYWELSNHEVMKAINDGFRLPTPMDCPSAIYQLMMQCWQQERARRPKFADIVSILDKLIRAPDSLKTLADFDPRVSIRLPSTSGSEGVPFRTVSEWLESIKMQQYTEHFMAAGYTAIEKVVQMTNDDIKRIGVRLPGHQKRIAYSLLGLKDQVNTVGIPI
Sequence of human Dual Specificity Protein Phosphatase 3 (DUSP3), DUSP3 (gene 1845) (P51452 whole entry, looked up): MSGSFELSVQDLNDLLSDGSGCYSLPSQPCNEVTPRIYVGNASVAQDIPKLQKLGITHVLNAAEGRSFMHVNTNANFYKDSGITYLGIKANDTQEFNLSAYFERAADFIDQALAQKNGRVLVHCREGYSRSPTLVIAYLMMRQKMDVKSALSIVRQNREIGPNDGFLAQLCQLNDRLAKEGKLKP
Sequence of human Caspase 4 (CASP4), CASP4 (gene 837) (P49662 whole entry, looked up): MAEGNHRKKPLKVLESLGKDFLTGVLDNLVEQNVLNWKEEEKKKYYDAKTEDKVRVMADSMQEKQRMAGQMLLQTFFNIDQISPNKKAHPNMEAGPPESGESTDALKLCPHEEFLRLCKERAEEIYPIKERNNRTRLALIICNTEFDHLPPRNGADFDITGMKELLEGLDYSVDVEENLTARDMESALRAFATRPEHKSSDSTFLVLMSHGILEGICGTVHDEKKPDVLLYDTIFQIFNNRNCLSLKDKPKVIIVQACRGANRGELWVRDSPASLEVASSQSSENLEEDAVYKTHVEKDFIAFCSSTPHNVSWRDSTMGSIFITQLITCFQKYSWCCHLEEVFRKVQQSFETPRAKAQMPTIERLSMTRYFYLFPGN
Sequence of human Casein Kinase 2- alpha 2 beta 2 (CK2a2b2), CSNK2A1 (gene 1457) (P68400 whole entry, looked up): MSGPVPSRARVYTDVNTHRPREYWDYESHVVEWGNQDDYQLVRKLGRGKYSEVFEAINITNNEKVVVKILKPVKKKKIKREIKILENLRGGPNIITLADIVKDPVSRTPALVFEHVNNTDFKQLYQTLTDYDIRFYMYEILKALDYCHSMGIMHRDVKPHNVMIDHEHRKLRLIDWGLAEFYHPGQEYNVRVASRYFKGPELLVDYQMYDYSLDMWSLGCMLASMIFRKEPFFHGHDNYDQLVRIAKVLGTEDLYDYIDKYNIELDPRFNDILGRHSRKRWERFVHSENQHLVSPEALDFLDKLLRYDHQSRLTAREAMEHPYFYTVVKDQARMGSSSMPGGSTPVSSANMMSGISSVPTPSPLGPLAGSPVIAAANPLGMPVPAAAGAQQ
Sequence of human Ephrin type-B Receptor 1 (EphB1), EPHB1 (gene 2047) (P54762 whole entry, looked up): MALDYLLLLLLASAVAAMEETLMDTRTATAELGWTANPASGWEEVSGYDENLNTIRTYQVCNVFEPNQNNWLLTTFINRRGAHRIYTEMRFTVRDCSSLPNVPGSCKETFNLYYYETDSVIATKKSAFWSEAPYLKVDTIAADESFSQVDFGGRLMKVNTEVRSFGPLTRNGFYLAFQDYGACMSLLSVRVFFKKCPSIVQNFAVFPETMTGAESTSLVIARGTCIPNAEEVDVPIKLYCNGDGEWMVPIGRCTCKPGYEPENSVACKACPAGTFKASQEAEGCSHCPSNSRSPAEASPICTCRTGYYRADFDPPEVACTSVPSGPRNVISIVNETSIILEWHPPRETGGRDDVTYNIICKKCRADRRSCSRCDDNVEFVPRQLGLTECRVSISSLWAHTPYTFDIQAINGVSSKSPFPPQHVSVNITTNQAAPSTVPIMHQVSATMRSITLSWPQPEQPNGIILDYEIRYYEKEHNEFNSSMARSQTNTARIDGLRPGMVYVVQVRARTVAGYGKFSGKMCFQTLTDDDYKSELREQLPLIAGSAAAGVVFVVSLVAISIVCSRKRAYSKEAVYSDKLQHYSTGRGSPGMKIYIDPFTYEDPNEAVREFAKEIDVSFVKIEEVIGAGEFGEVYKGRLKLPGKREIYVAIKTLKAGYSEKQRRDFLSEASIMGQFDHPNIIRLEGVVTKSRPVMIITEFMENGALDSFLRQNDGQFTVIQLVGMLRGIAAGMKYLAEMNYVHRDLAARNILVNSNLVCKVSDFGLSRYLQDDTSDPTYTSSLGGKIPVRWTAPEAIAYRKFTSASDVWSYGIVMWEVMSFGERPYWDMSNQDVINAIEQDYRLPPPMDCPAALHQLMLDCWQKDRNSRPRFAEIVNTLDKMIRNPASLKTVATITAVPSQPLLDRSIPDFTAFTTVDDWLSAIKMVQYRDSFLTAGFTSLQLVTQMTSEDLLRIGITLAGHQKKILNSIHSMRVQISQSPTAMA

The target of one test is human Aurora Kinase A - serine/threonine-protein Kinase 6 (AurA), AURKA (gene 6790) (UniProt O14965). Kind of test: NVS_ENZ_hAurA: NovaScreen (NVS) Enzymatic Assay for human Aurora Kinase A - serine/threonine-protein Kinase 6 (AurA) (AID 2283142). As for the experimental part:
NVS_ENZ_hAurA is a biochemical, single-readout assay that uses extracted gene-proteins in a cell-free assay. Measurements were taken 1 hour after chemical dosing in a 384-well plate.NVS_ENZ_hAurA is one of one assay component(s) measured or calculated from the NVS_ENZ_hAurA assay. It is designed to make measurements of enzyme activity, a form of enzyme reporter, as detected with fluorescence intensity signals by Fluorescence and electrophoretic mobility shift technology.Data from the assay component NVS_ENZ_hAurA was analyzed into 1 assay endpoint. This assay endpoint, NVS_ENZ_hAurA, was analyzed in the positive analysis fitting direction relative to DMSO as the negative control and baseline of activity. Using a type of enzyme reporter, loss-of-signal activity can be used to understand changes in the enzymatic activity as they relate to the gene AURKA. Furthermore, this assay endpoint can be referred to as a primary readout, because this assay has produced multiple assay endpoints where this one serves a enzymatic activity function. To generalize the intended target to other relatable targets, this assay endpoint is annotated to the kinase intended target family, where the subfamily is serine/threonine kinase.
Binding assays used specific radioligands (tritiated, iodinated) with non-radioactive competitive displacement ligands in agonist or antagonist protocols (as indicated) and various reference compounds and inhibitors to titrate specific binding to receptors and transporters. Most enzyme assays (CYPs, kinases, phosphatases, proteases, HDACs) used recombinant protein and specific substrates (fluorescence mostly, some colorimetric and radioactive) and inhibitors, followed by a biochemical separation of substrate and product. All assays for the biochemical HTS were initially run in duplicate at a single concentration (10 uM for CYP450 assays and 25 uM for all others). Assay-chemical combinations meeting a pre-defined threshold (e.g., 30% inhibition and other criteria defined below) were then run in singleton concentration-response format with maximum concentration of 20 uM for CYPs and 50 uM for all others. Each assay was run with positive and negative controls, and concurrent controls on every plate. The follow-up (secondary) screen tested active chemical-pairs in concentration series, as well as a few additional assays not tested in the primary screen, some selected negative inactives, and several cases re-run in the concentration series for confirmatory purposes.
As to `N#Cc1cc(Br)c(O)c(Br)c1`, the molecule was classed as inactive.
Same read-out and setting: the same measure for `CCCN(CCC)c1c([N+](=O)[O-])cc(S(N)(=O)=O)cc1[N+](=O)[O-]`: “inactive”.
`Cc1ccc(-c2c(Cl)nc(C#N)n2S(=O)(=O)N(C)C)cc1`: the AC50 (commonly the midpoint of the concentration-response curve, whichever way the signal moves) is 23.5 µM (active).
As for `CNC(=S)S`, the outcome was inactive.
Still for that read-out and setting: the same measure for `CCCCNC(=O)n1c(NC(=O)OC)nc2ccccc21`: “inactive”; for `Oc1ccccc1-c1ccccc1`: “inactive”; for `Fc1ccc(Oc2ccnc3cc(Cl)cc(Cl)c23)cc1`: “inactive”.

A further test deals with human Caspase 4 (CASP4), CASP4 (gene 837) (UniProt P49662). Kind of test: NVS_ENZ_hCASP4: NovaScreen (NVS) Enzymatic Assay for human Caspase 4 (CASP4) (AID 2283143). The method, boiled down:
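The cell-free assay used E. coli-expressed enzyme with a fluorogenic substrate, read 2 h after dosing. Signal loss was scored versus DMSO. Screening was in duplicate at 25 uM, then singleton concentration-response up to 50 uM.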
Take `CC(C)Oc1cc(-n2nc(C(C)(C)C)oc2=O)c(Cl)cc1Cl`: the molecule was called inactive.
The same measure, in the same setting: the same measure for `CNC(=S)S`: “inactive”; for `CC(C)C1(C)N=C(c2nc3ccccc3cc2C(=O)O)NC1=O` (configuration not stated): “inactive”.
Still for that read-out and setting: to `CO/C=C(/C(=O)OC)c1ccccc1Oc1cc(Oc2ccccc2C#N)ncn1` belongs “inactive”.

For a further test, the target named is CDK2 (gene 1017) (UniProt P24941). Kind of test: NVS_ENZ_hCDK2: NovaScreen (NVS) Enzymatic Assay for human Cyclin-Cependent Kinase 2 (CDK2) (AID 2283144). The method, boiled down:
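Cell-free recombinant human CDK2 with fluorescent substrate, product separated by electrophoretic mobility shift; 1 hr read. Primary screen at 25 uM in duplicate, actives retested in concentration-response up to 50 uM; loss of signal versus DMSO.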
Regarding `CCCN(CCC)c1c([N+](=O)[O-])cc(S(N)(=O)=O)cc1[N+](=O)[O-]`, the result was inactive.
Still for that read-out and setting: to `CCNc1nc(Cl)nc(NC(C)C)n1` belongs “inactive”; to `COc1nc(C)nc(NC(=O)NS(=O)(=O)c2ccccc2Cl)n1`, “inactive”.

The target of a further test is human Caspase 8 (CASP8), CASP8 (gene 841) (UniProt Q14790). The test is described as follows: NVS_ENZ_hCASP8: NovaScreen (NVS) Enzymatic Assay for human Caspase 8 (CASP8) (AID 2283146). As for the experimental part: NVS_ENZ_hCASP8 is a biochemical, single-readout assay that uses extracted gene-proteins from E. coli in a cell-free assay. Measurements were taken 1 hour after chemical dosing in a 96-well plate.NVS_ENZ_hCASP8 is one of one assay component(s) measured or calculated from the NVS_ENZ_hCASP8 assay. It is designed to make measurements of enzyme activity, a form of enzyme reporter, as detected with fluorescence intensity signals by Fluorescence technology.Data from the assay component NVS_ENZ_hCASP8 was analyzed into 1 assay endpoint. This assay endpoint, NVS_ENZ_hCASP8, was analyzed in the positive analysis fitting direction relative to DMSO as the negative control and baseline of activity. Using a type of enzyme reporter, loss-of-signal activity can be used to understand changes in the enzymatic activity as they relate to the gene CASP8. Furthermore, this assay endpoint can be referred to as a primary readout, because this assay has produced multiple assay endpoints where this one serves a enzymatic activity function. To generalize the intended target to other relatable targets, this assay endpoint is annotated to the protease intended target family, where the subfamily is cysteine protease.
Sequence of human Caspase 8 (CASP8), CASP8 (gene 841) (Q14790 whole entry, looked up): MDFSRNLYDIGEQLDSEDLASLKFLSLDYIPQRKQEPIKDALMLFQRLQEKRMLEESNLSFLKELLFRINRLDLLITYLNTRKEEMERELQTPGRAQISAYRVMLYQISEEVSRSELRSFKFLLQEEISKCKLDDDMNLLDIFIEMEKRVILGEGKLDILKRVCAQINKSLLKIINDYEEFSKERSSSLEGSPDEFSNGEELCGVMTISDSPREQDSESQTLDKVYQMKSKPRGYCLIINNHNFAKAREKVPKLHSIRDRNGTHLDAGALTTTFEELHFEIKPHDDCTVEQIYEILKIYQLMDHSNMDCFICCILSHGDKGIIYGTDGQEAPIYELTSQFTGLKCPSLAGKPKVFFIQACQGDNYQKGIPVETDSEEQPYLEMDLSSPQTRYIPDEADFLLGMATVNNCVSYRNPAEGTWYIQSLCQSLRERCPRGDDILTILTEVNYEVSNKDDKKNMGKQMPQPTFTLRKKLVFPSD
Binding assays used specific radioligands (tritiated, iodinated) with non-radioactive competitive displacement ligands in agonist or antagonist protocols (as indicated) and various reference compounds and inhibitors to titrate specific binding to receptors and transporters. Most enzyme assays (CYPs, kinases, phosphatases, proteases, HDACs) used recombinant protein and specific substrates (fluorescence mostly, some colorimetric and radioactive) and inhibitors, followed by a biochemical separation of substrate and product. All assays for the biochemical HTS were initially run in duplicate at a single concentration (10 uM for CYP450 assays and 25 uM for all others). […] Each assay was run with positive and negative controls, and concurrent controls on every plate. […]
In the case of `N#Cc1cc(Br)c(O)c(Br)c1`, the molecule was called inactive.
On to `CNC(=S)S`, for which the call was inactive.
On to `Fc1ccc(Oc2ccnc3cc(Cl)cc(Cl)c23)cc1`, for which the molecule was called inactive.

For the next test, the target named is human Casein Kinase 2- alpha 2 beta 2 (CK2a2b2), CSNK2A1 (gene 1457) (UniProt P68400). The test is described as follows: NVS_ENZ_hCK2a2b2: NovaScreen (NVS) Enzymatic Assay for human Casein Kinase 2- alpha 2 beta 2 (CK2a2b2) (AID 2283147). The method, boiled down:
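Cell-free recombinant CK2 α2β2 holoenzyme with a fluorescent peptide substrate; product separated by electrophoretic mobility shift and read 1 h after dosing. Single-point screen at 25 uM in duplicate; actives were followed with concentration-response up to 50 uM versus DMSO.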
With `Cc1cc(Cl)ccc1OCC(=O)O`, the AC50 was 16.2 µM (active).
Consider `N#Cc1cc(Br)c(O)c(Br)c1`, for which the concentration at half-maximal activity (AC50) is 13 µM (active).
For the molecule `CON(C)C(=O)Nc1ccc(Cl)c(Cl)c1`, the outcome was inactive.
On to `Cc1ccc(-c2c(Cl)nc(C#N)n2S(=O)(=O)N(C)C)cc1`, for which the AC50 is 6.49 µM (active).
For `CNC(=S)S`, the molecule was classed as inactive.
Regarding `O=C(O)COc1nc(Cl)c(Cl)cc1Cl`, the AC50 is 13.9 µM (active).

For the next test, the target named is human Casein Kinase 1-delta (CK1D), CSNK1D (gene 1453) (UniProt P48730). The test is described as follows: NVS_ENZ_hCK1D: NovaScreen (NVS) Enzymatic Assay for human Casein Kinase 1-delta (CK1D) (AID 2283148). The method, boiled down: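 Recombinant human CK1-delta, cell-free; fluorescent substrate with electrophoretic mobility-shift separation of product, read 1 h after dosing. Single 25 uM duplicate screen, then concentration-response up to 50 uM; loss of signal vs DMSO.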
Sequence of human Casein Kinase 1-delta (CK1D), CSNK1D (gene 1453) (P48730 whole entry, looked up): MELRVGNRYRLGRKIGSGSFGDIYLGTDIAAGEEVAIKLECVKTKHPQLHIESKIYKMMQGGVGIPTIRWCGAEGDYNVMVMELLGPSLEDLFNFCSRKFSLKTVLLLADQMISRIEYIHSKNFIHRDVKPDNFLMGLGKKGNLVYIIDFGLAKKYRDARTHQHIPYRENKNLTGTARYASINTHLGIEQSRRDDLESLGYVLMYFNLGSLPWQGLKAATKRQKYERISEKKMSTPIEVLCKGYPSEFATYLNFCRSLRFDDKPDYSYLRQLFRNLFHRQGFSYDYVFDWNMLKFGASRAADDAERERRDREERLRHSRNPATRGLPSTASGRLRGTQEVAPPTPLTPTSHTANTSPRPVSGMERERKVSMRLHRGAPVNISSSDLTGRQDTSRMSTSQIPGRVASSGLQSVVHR
As for `CCCN(CCC)c1c([N+](=O)[O-])cc(S(N)(=O)=O)cc1[N+](=O)[O-]`, the molecule was classed as inactive.
Still for that read-out and setting: the same measure for `Cc1ccc(-c2c(Cl)nc(C#N)n2S(=O)(=O)N(C)C)cc1`: “inactive”; for `CCNc1nc(Cl)nc(NC(C)C)n1`: “inactive”.
Still for that read-out and setting: to `CNC(=S)S` belongs “inactive”.
Same read-out and setting: the same measure for `CCCCC(CC)COC(=O)c1ccccc1C(=O)OCC(CC)CCCC` (configuration not stated): “inactive”; for `CCCCNC(=O)n1c(NC(=O)OC)nc2ccccc21`: “inactive”.
Turning to `CCNc1nc(Cl)nc(NCC)n1`, the molecule was called inactive.

In the next test the target is human Dual Specificity Protein Phosphatase 3 (DUSP3), DUSP3 (gene 1845) (UniProt P51452). The test is described as follows: NVS_ENZ_hDUSP3: NovaScreen (NVS) Enzymatic Assay for human Dual Specificity Protein Phosphatase 3 (DUSP3) (AID 2283152).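 Further: phosphatase activity of recombinant human DUSP3 on a fluorogenic substrate without cells.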 The method, boiled down:
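Cell-free assay with recombinant human DUSP3 and fluorogenic substrate, read by fluorescence intensity. Primary screen ran duplicate at 25 uM; actives followed up in concentration series; loss of signal versus DMSO scored.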
For the molecule `CCc1nn(C)c(C(=O)NCc2ccc(C(C)(C)C)cc2)c1Cl`, the molecule was classed as inactive.
The same measure, in the same setting: to `CCOC(=O)C(Cl)Cc1cc(-n2nc(C)n(C(F)F)c2=O)c(F)cc1Cl` (configuration not stated) belongs “inactive”; to `CC1COC(Cn2cncn2)(c2ccc(Oc3ccc(Cl)cc3)cc2Cl)O1` (configuration not stated), “inactive”; to `CNC(=S)S`, “inactive”.
Still for that read-out and setting: to `CO/C=C(/C(=O)OC)c1ccccc1Oc1cc(Oc2ccccc2C#N)ncn1` belongs “inactive”.

The next test concerns the target human Elastase, ELANE (gene 1991) (UniProt P08246). Kind of test: NVS_ENZ_hElastase: NovaScreen (NVS) Enzymatic Assay for human Elastase (AID 2283153). The method, boiled down:
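Cell-free elastase from human neutrophils, 1.5 h after dosing, activity read by absorbance. Primary screen in duplicate at 25 uM; hits (e.g., 30% inhibition) rerun in singleton concentration-response up to 50 uM, fitted versus DMSO.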
Consider `COP(=S)(OC)Oc1nc(Cl)c(Cl)cc1Cl`, for which the outcome was inactive.
For `CNC(=S)S`, the molecule was classed as inactive.
On to `COC(=O)C=C(C)OP(=O)(OC)OC`, for which the call was inactive.
Same read-out and setting: to `CCCCNC(=O)n1c(NC(=O)OC)nc2ccccc21` belongs “inactive”.
On the same count and under the same terms, the same measure for `CO/C=C(/C(=O)OC)c1ccccc1Oc1cc(Oc2ccccc2C#N)ncn1`: “inactive”; for `Oc1ccccc1-c1ccccc1`: “inactive”.

In the next test the target is human Ephrin type-B Receptor 1 (EphB1), EPHB1 (gene 2047) (UniProt P54762). Kind of test: NVS_ENZ_hEphB1: NovaScreen (NVS) Enzymatic Assay for human Ephrin type-B Receptor 1 (EphB1) (AID 2283154). The method, boiled down:
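Cell-free kinase assay with recombinant enzyme, fluorescent substrate and electrophoretic mobility-shift separation of substrate and product; read 1 h after dosing. Single-concentration duplicate screen at 25 uM; loss of signal versus DMSO baseline.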
For `N#Cc1cc(Br)c(O)c(Br)c1`, the molecule was called inactive.
Consider `C=CC1(C)OC(=O)N(c2cc(Cl)cc(Cl)c2)C1=O` (configuration not stated), for which the call was inactive.
On the same count and under the same terms, the same measure for `CC1COC(Cn2cncn2)(c2ccc(Oc3ccc(Cl)cc3)cc2Cl)O1` (configuration not stated): “inactive”; for `COC(=O)C(C)Oc1ccc(Oc2ccc(Cl)cc2Cl)cc1` (configuration not stated): “inactive”.
As to `CCCCOC(=O)c1ccccc1C(=O)OCCCC`, the molecule was called inactive.
Turning to `COc1ccc(C(c2ccc(OC)cc2)C(Cl)(Cl)Cl)cc1`, the call was inactive.
Same read-out and setting: the same measure for `CCCCNC(=O)n1c(NC(=O)OC)nc2ccccc21`: “inactive”.

The target in the next test is human Ephrin type-A Receptor 2 (EphA2), EPHA2 (gene 1969) (UniProt P29317). The test is described as follows: NVS_ENZ_hEphA2: NovaScreen (NVS) Enzymatic Assay for human Ephrin type-A Receptor 2 (EphA2) (AID 2283155). A digest of the protocol:
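Cell-free recombinant EphA2 kinase with specific substrate, 1 h, fluorescence with electrophoretic mobility-shift separation of substrate and product. Primary screen at 25 uM in duplicate; hits retested in singleton concentration-response up to 50 uM, referenced to DMSO.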
`N#Cc1cc(Br)c(O)c(Br)c1`: the molecule was called inactive.
Turning to `CCCN(CCC)c1c([N+](=O)[O-])cc(S(N)(=O)=O)cc1[N+](=O)[O-]`, the molecule was called inactive.
In the case of `Cc1ccc(-c2c(Cl)nc(C#N)n2S(=O)(=O)N(C)C)cc1`, the call was inactive.
The same measure, in the same setting: to `CO/C=C(/C(=O)OC)c1ccccc1Oc1cc(Oc2ccccc2C#N)ncn1` belongs “inactive”.

The values above are taken from PubChem BioAssay (EPA / NIEHS).
